DT40 TDP1 no CPT: qHTS for Inhibitors of human tyrosyl-DNA phosphodiesterase 1 (TDP1): qHTS in cells in absence of CPT; DT40 Tdp1-/- hTDP1 cells, no CPT, ATP luminescence, 48 h; actives 15% (n = 420,000); AID 686978, 2013; Potency, µM (doses to about 46.2 µM), without a hit: at the top dose activity change, negative = growth inhibition, actives largely listed as inhibitors; also: potency is read from the fitted curve at half-maximal effect; nearly all actives have a fitted effect of over 55% in size
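Stably hTDP1-transfected Tdp1-null chicken DT40 cells were treated with library compounds minus camptothecin and grown for at least 48 hr at 37 °C, after which cellular ATP was quantified by luminescence.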
DT40 TDP1 CPT: DT40-hTDP1 cell growth loss with CPT; chicken DT40 Tdp1-/-;hTDP1 cells + 20 nM CPT, ATP luminescence, 48 h; Potency, µM (series often up to 46.2 µM), for inactives: at the highest dose activity change, negative = growth inhibition, usual class: inhibitors; actives 12% (n = 420,000); AID 686979; also: potency is read from the fitted curve at half-maximal effect; nearly all actives have a fitted effect of over 55% in size
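Chicken DT40 Tdp1-/- cells complemented with human TDP1, 400 cells/well, exposed to compounds plus 20 nM camptothecin for at least 48 h at 37 C; viability read as ATP content by CellTiter-Glo luminescence.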
IL-1B inflam inh: inhibitors of inflammasome signaling (IL-1 beta secretion) | THP-1 LPS/ATP IL-1B secretion, AlphaLISA, 16 h; stronger effect = lower value | activity change, % at 57.5 µM | actives 4.7% (n = 360,000) | AID 743279; in the data active = activity change below about -50%; inconclusive = mostly about -30% to -49%
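Secreted IL-1B measured by AlphaLISA bead assay after 16 h compound exposure of THP-1 cells; compounds (final up to 57.5 uM) added 1 h before LPS (250 ng/mL) and ATP (1.25 mM) stimulation; lower signal means less secretion.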
HT1080NT lethal: kills 2HG-producing HT-1080-NT fibrosarcoma cells | HT-1080-NT fibrosarcoma viability, CellTiter-Glo ATP luminescence, 48 h | Potency, µM (top dose mostly 46.1 µM), without a hit: at the highest dose activity, negative = less viability, hits mostly cytotoxic | actives 1.6% (n = 360,000);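 also: NT is the 2HG producing partner of a matched IDH1 knockdown line; potency is read from the fitted curve at half-maximal effect; 0% = DMSO-treated cells and -100% = media-only wells without cells; nearly all actives have a fitted effect of over 55% in size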
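Luminescent CellTiter-Glo readout after 48 hours of compound exposure at 37 degrees C defined viability of HT-1080-NT cells. Activity was normalized to DMSO wells and cell-free media wells; concentration-response curves were fitted and assigned curve classes.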
12-LOX inh: ALOX12 (human) lipoxygenase inhibition; Potency, µM (highest dose often 108 µM), without a hit: at the highest dose activity change, negative = inhibition, hits mostly inhibitors; purified 12hLO, xylenol orange hydroperoxide absorbance; actives 1.1% (n = 580,000); P18054; AID 1671190; also: potency is read from the fitted curve at half-maximal effect
Target sequence (P18054 whole entry, looked up): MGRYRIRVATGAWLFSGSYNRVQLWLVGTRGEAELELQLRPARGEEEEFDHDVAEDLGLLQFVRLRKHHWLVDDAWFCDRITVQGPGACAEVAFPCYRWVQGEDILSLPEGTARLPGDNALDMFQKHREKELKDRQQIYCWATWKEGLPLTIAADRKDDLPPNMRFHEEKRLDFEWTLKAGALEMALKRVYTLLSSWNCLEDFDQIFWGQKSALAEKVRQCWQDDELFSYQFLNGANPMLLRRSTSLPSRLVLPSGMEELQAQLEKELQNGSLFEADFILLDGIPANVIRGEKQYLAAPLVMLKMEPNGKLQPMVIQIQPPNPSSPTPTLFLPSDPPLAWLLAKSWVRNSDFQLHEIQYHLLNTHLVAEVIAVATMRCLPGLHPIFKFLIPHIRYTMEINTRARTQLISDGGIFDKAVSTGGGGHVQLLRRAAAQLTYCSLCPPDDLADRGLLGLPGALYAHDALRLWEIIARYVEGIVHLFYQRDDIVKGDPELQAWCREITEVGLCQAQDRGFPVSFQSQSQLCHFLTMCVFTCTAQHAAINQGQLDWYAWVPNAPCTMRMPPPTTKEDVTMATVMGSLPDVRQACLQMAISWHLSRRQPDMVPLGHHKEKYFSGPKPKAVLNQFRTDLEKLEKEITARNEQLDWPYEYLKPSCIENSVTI
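Purified human 12hLO (150 nM final) in 25 mM Hepes, 0.01% Triton X-100, pH 7.0 was preincubated 15 min at room temperature with compound. Then 40 uM arachidonic acid was added, 30 min. Hydroperoxide was read by Fe-XO absorbance ratio 573/405 nm.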
HT1080 IDH1KD tx: toxicity to HT-1080 IDH1 knockdown cells (counter line). HT-1080 IDH1 knockdown viability, ATP luminescence, 48 h. Potency, µM (series often up to 46.1 µM), inactives show top-dose activity, negative = toxicity, hits mostly cytotoxic. actives 2% (n = 360,000). AID 686971;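 also: potency is read from the fitted curve at half-maximal effect; 0% = DMSO wells and -100% = cell-free medium wells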
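In this qHTS, HT-1080 cells depleted of IDH1 are exposed for 48 h at 37 °C to compound titrations. Toxicity is scored from CellTiter-Glo luminescence, with DMSO as full viability and medium alone as none.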
The depositor's hits bear a star; ? = inconclusive; . = not tested or not shown; ! = a repeat was not active; [ ] = another dose, or the depositor's remark. The sample as a whole holds a higher share of hits than the screen did. Unless noted, calls follow the shape of the dose curve; as a rule, active = well fitted curve in the direction sought with a large enough effect; inconclusive = small, poorly fitted or top-dose-only effect, or another doubt; inactive = no such curve, though single readings can be large; an effect the other way counts as inactive or inconclusive. Unless noted, % is scaled to controls: 0 for no effect and ±100 for the full control effect.

SMILES	DT40 TDP1 no CPT	DT40 TDP1 CPT	IL-1B inflam inh	HT1080NT lethal	12-LOX inh	HT1080 IDH1KD tx
CC1Cc2ccccc2N1S(=O)(=O)c1cccc(C(=O)NNC(=O)c2ccccc2F)c1 (stereo not given)	?	-18.3%	20.0	-16.8%	122.1%	-0.5%
CN1CC(=O)N(C2CCNC2)Cc2c(NCC(C)(C)C)ncnc21 (stereo not given)	.	.	.	.	-8.0%[6.33 µM]	.
Cc1ccccc1-n1ncc2c1CC(C)(C)CC2NC(=O)c1snnc1C (stereo not given)	25.9µM*	?	4.6	0.7%	-1.4%	-11.3%
Cc1ccc(S(=O)(=O)N2CCC(=O)N(C(COCc3ccccc3)C(C)C)CC2)cc1 (stereo not given)	?	?	0.0	-1.1%	?	-1.5%
O=C1CN(C(=O)c2cccc(Br)c2)C(c2ccccc2)c2cc(Cl)ccc2N1 (stereo not given)	?	5.17µM*	.	.	?	.
CCCCOc1ccc(C(=O)N2CCC(C)CC2)cc1	-21.9%	-21.3%	?	-6.3%	12.3%	-3.8%
CCOC(=O)NC(C(=O)NCc1ccc(OC)cc1)C(C)C (stereo not given)	.	.	.	.	3.0%	.
Cn1c(N)c(-c2csc(NC3CC3)n2)c(=O)n(C)c1=O	.	.	.	.	7.94µM*	.
O=C(Nc1ccc(Nc2ccccc2)cc1)c1cc[n+]([O-])cc1	.	.	.	.	-17.2%	.
O=[N+]([O-])c1cccc(-c2ccc(/C=N/NC(=S)Nc3cccc(F)c3)o2)c1	18.4µM*	-0.1%	-0.5	?	284.9%	-29.3%
Cc1ccc(NC(=O)CN2C(=O)C(C)(C)c3cc(S(=O)(=O)N4CCCC4)ccc32)cc1	.	.	.	.	24.2%	.
Cc1nn2c(N3CCN(CCO)CC3)c3c(nc2c1-c1ccccc1)CCCC3	?	?	.	18.4µM*	401.2%	?
COc1ccc2c(c1)O[C@H](c1ccc3c(c1)OCO3)[C@@H](O)C2=O	?	20.6µM*	-5.7	0.0%	.	-11.0%
Cc1ccc(C(=O)OCC(=O)N2c3ccccc3NC(=O)C2(C)C)cc1S(=O)(=O)N1CCCCC1	14.6µM*	?	-19.2	-18.6%	10.9%	-19.0%
COC(=O)c1ccc(NC(=O)CN(CCc2ccccc2)S(=O)(=O)c2ccc(OC)cc2)cc1	20.6µM*	?	.	.	-17.8%	.
COc1ccc(S(=O)(=O)NCc2cccnc2)cc1Br	5.8µM*	4.61µM*	0.0	0.0%	55.4%	16.4µM*
CCOC(=O)C(=CNC(C)=O)C(=O)OCC	.	.	.	.	17.3%	.
CCc1ccc(Nc2nc(N3CCOCC3)nc(N3CCOCC3)n2)cc1	?	?	?	-0.5%	?	3.5%
CCOc1ccccc1OCCCC(=O)Nc1nc2ccccc2[nH]1	-13.9%	-3.0%	-1.8	-2.9%	?	-1.1%
CCc1ccc(/C=N\NC(=O)c2ccc(Br)o2)s1	23.1µM*	?	-8.4	-0.6%	6.8%	-15.7%
Cc1cccc(C#Cc2ccccc2)n1	29.9µM*!	?	-18.4	-0.3%	?	-4.0%
Cn1ccc2c(N3CCCCCC3)cc3c(c21)C1CCC3C1 (stereo not given)	11.6µM*	14.6µM*	39.2	-29.0%	?	-25.4%
Cc1cccc(CC(=O)N2CCCN(c3cc(-c4ccc(Cl)cc4)[nH]n3)CC2)c1	.	.	.	.	7.2%	.
COc1ccc(Nc2c3c(nc4ccc(C)cc24)CCC3)cc1	?	?	-13.5	-25.3%	5.9%	-28.7%
CN(C)C(=O)CN(C)c1nc(-c2ccncc2)nc2ccccc12	.	.	.	.	2.7%	.
SMILES	DT40 TDP1 no CPT	DT40 TDP1 CPT	IL-1B inflam inh	HT1080NT lethal	12-LOX inh	HT1080 IDH1KD tx
S=C(NCCC(c1ccccc1)c1ccccc1)Nc1ccc(Cl)cc1	?	?	-92.0*	?	?	?
COc1ccc(CNc2nc3ccccc3n2Cc2ccc(Cl)cc2)cc1OC	13µM*	16.4µM*	-88.7*	20.6µM*	?	16.4µM*
COc1ccc(CNc2cccc3[nH]c(C(F)(F)F)nc23)cc1	?	?	-70.9*	?	5.4%	?
CCn1c2ccccc2c2cc(NC(=O)CN(C)CC(=O)Nc3ccc(N4CCOCC4)cc3)ccc21	23.1µM*	?	?	-8.3%	1.3%	25.9µM*
O=C(CN1C(=O)COc2ccccc21)N(Cc1ccccc1)Cc1ccccn1	-16.9%	-21.1%	-5.1	2.7%	17.4%	1.8%
COc1cccc(C(=O)N2C[C@@H](CO)[C@H](c3nc(C4CC4)no3)C2)c1	.	.	.	.	-8.9%	.
O=C(NCCc1ccccc1)C1CCCN1C(=O)Nc1ccccc1 (stereo not given)	1.7%	6.9%	1.4	14.3%	-7.7%	9.5%
CCOc1ccc(NS(=O)(=O)c2cccc(C(=O)N(C)Cc3ccco3)c2)cc1	?	?	-2.8	7.2%	?	-0.5%
CCN(CC)CCN(C(=O)c1ccc([N+](=O)[O-])cc1)c1nc2ccc(OC)cc2s1	-1.0%	5.6%	-12.8	12.1%	-2.4%	10.5%
Cc1cccc(-c2ccc3ncnc(NCc4cccnc4)c3c2)c1	.	.	.	.	0.9%	.
Cc1cnc(C(=O)N2CCCC(c3nc(-c4cccnc4)no3)CCNC(=O)CC2)cn1 (stereo not given)	.	.	.	.	27.3%	.
COC(=O)c1ccc(CSc2nc3ccccc3c(=O)n2CC(C)C)o1	?	?	5.7	-11.7%	0.0%	-13.5%
CSc1nc(N)nc2c1ncn2CC(=O)Nc1ccc(C)c(C)c1	14.6µM*	13µM*	24.2	-4.0%	-4.4%	-0.7%
CC[C@]1(O)CC2CN(CCc3c([nH]c4ccccc34)[C@@](C(=O)OC)(c3cc4c(cc3OC)N(C)[C@H]3[C@@](O)(C(N)=O)[C@H](O)[C@]5(CC)C=CCN6CC[C@]43[C@@H]65)C2)C1 (stereo not given in full)	0.335µM*	0.335µM*	.	.	.	.
c1cc(-c2cc3c(ccn3Cc3ccncc3)c(N3CCOCC3)n2)c2cn[nH]c2c1	.	.	.	.	64.3%[176 µM]	.
COc1ccccc1C(=O)NCc1nnc2cc(-c3nc(C4CC4)no3)ccn12	.	.	.	.	34.5%	.
N=c1c2c(ncn1CCN1CCOCC1)Oc1cc(O)ccc1C2c1ccccc1 (stereo not given)	?	1.2%	-75.0*	?	0.5%	-15.5%
CC(C)Oc1ccc(C(=O)NC(=S)Nc2ccc(Cl)c(C(=O)O)c2)cc1	-3.7%	?	0.4	1.0%	10µM*	8.0%
CCc1ccc(OCC(=O)Nc2ccc(-c3cc4ccccc4oc3=O)c(OC)c2)cc1	7.31µM*	6.51µM*	7.2	?	2.6%	?
Cc1cccc(C)c1NS(=O)(=O)c1ccc2c(c1)[C@H]1C=CC[C@H]1[C@@H](c1ccc(Cl)cc1)N2	13µM*	16.4µM*	.	.	?	.

Screening data from PubChem.
